The values below come from PubChem BioAssay.

Test [1] can be described thus: inhibitors of mutant huntingtin aggregation, primary screen, imaging, exon1htt(103Q)mCFP cells, high-content imaging (AID 483;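 active means visual image review flags a hit and inhibition of aggregation exceeds 20%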;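 further: compound exposure lasted 3 days before fixation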;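 on nuclei count: percent of the per-plate median nuclei count of sample wells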). The conditions noted are these: exon1htt(103Q)mCFP cell line, aggregate imaging, at 2 µM; inhibition of aggregation: stronger effect = higher value; nuclei count: measured here: cell count, toxicity.
Test [2] can be described thus: inhibitors of E-selectin induction by TNFa, primary screen, imaging, HUVEC, immunofluorescence, MLSMR starter and 10KST1 sets (AID 487;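 active means visually confirmed hit in the image check and inhibition above 20%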;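 on inhibition: signal is fraction of cell area covered by stained E-selectin grains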;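 on nuclei count: 100% = median nuclei count of all wells on the same plate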). The note with it: HUVEC TNFalpha-induced E-selectin immunofluorescence imaging, at 2 µM; inhibition: stronger effect = higher value; nuclei count: measured here: cell number, toxicity.
Test [3] can be described thus: DUSP6 inhibitors restoring Erk phosphorylation by chemical complementation, primary imaging in DUSP6-transfected HeLa (AID 609;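 active means compounds giving at least 50% inhibition in the cell-based MKP-3 phosphatase rescue imaging test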;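 on inhibition: phospho-Erk level distribution per well compared with pooled transfected vehicle control wells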). The note with it: HeLa MKP-3 transfected, phospho-Erk imaging KS statistic, at 10 µM, cells stimulated with TPA for 15 min.
Test [4] has as its target Dual specificity protein phosphatase 6 (Homo sapiens) (UniProt Q16828). The description is as above. The conditions noted are these: HeLa MKP-3 transfected, phospho-Erk imaging KS statistic; at 10 µM; stronger effect = higher value; cells stimulated with TPA for 15 min.
Test [5] addresses Voltage-gated potassium channel subunit beta-2 (Rattus norvegicus) (UniProt P62483). The experiment in a line: KvBeta enzyme negative modulators, primary screen, biochemical, NADPH fluorescence (AID 622;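 active means fluorescence slope higher than the sample average by over 3 SD, cut at about -0.22 in these data, passing the limit was not always enough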;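 further: slope of raw intensity against log time taken from 70 to 1610 s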). The note with it: recombinant KvBeta, 4-cyanobenzaldehyde reduction, at 10 µM, stronger effect = higher value.
Test [6] shares this target. The experiment in a line: KvBeta positive modulators, primary screen, biochemical, NADPH fluorescence (AID 623;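 active means NADPH fluorescence slope more negative than the mean of all samples by about 3 SD, 99.7% confidence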;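 further: fluorescence intensity change per second fitted from 20 to 320 s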). The note with it: Recombinant KvBeta, NADPH fluorescence decrease slope, 10 min; at 10 µM; stronger effect = lower value.
Test [7] addresses Muscarinic acetylcholine receptor M4 (Homo sapiens) (UniProt P08173). Description: compounds altering M4/GIRK thallium flux, either direction, primary screen, M4 allosteric agonist project, cell-based, HEK293 M4/GIRK, BTC-AM (AID 625;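 active means fluorescence slope after compound addition differing from the mean of all tested samples at 99.7% confidence, mostly higher but some lower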;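 further: thallium influx through GIRK channels coupled to M4 in HEK293 cells with BTC-AM dye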). The note with it: at 10 µM, actives lie on both sides.
A short description of test [8]: inhibitors of larval lipid processing in zebrafish, primary screen, whole organism, PED6 fluorescence, gall bladder and intestine (AID 686;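 active means a full or partial loss of lipid-probe fluorescence in the fish gall bladder, intestine or both, judged by eye; inactive means no fluorescence loss, or compound toxic to the fish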;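 further: larvae 5 to 7 days old with five fish per well; signal comes from phospholipase A2 cleavage of quenched PED6 carried via bile; overnight exposure to compound and PED6 before scoring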). The note with it: Zebrafish larvae PED6 lipid processing, fluorescence scoring; screened at 20 µM (by protocol).
A short description of test [9]: inhibitors of Chlamydomonas gravitaxis, primary screen, whole organism, Chlamydomonas reinhardtii, WT vs cilia-less mutant, absorbance, 96-well (AID 463189).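 Further: 0% = wild type cc124 cells in DMSO and 100% = ciliumless bld1 mutant cells.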 The conditions noted are these: OD600 absorbance, 2 days, at 10 µM, stronger effect = higher value.
The nature of test [10]: inhibitors of Sendai virus-induced IRF3 signaling, primary screen, TLR/RLR signaling modifier project, cell-based, Sendai virus stimulus, luciferase, 10K MLSCN set (AID 602276;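 active means inhibition at or above 50% at 10 µM; inactive means inhibition below 50%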;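 further: firefly luciferase from ISG56 promoter only with Renilla not read in this screen; 0% = Sendai virus plus DMSO and 100% = medium plus DMSO without virus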). The conditions noted are these: HEK293 RL24 IRF3 luciferase reporter, at 10 µM, stronger effect = higher value.
Test [11] in a line: inhibitors of poly I:C-induced TLR3 signaling, primary screen, cell-based, poly I:C stimulus, luciferase, 10K MLSCN set (AID 602277;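 active means inhibition of the reporter signal at or above 50%; inactive means inhibition below 50%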). The note with it: HEK293-TLR3 RL24 IRF3 luciferase reporter, at 10 µM, stronger effect = higher value.
In test [12] the target is Alpha-2C adrenergic receptor (Homo sapiens) (UniProt P18825). The experiment in a line: modulators of alpha2C/GIRK thallium flux, primary screen, cell-based, HEK293 alpha2C/GIRK1/2 (AID 624;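 active means fluorescence slope after compound addition differing from the mean of all screened samples at 99.7% confidence, in either direction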;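 further: slope of fluorescence ratio to pre-addition baseline per second over 15 to 24 s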). The conditions noted are these: thallium flux BTC fluorescence, at 10 µM, actives lie on both sides.
Chain of Alpha-2C adrenergic receptor (Homo sapiens) (P18825 whole entry, looked up): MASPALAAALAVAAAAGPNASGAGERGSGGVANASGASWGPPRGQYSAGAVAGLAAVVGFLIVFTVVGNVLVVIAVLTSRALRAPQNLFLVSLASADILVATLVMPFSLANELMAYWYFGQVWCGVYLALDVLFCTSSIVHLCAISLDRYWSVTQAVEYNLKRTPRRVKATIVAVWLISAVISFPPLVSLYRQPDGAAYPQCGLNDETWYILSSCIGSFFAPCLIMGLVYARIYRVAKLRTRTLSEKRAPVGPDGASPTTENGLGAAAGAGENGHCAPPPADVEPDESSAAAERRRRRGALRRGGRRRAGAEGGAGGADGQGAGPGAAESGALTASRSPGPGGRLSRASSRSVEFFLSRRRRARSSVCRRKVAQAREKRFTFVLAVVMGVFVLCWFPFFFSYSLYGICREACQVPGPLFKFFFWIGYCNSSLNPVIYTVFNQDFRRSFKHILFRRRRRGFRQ
[13] abbreviates: measured here: cell density z-score.
Where [14] appears, read: measured here: nuclear c-Myc green intensity z-score.
Setting [15] is: measured here: nuclear pErk red intensity z-score, stronger effect = higher value.

“And” between values parts separate entries of the source, which are not always exact repeats. Equal entries are not always repeated. A structure can be active in one record and inactive in another. The source made the active and inactive calls.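 How the source made its calls, unless noted: active means inhibition at or above 50% relative to wild type and mutant plate controls; inactive means inhibition below 50%.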

Chain of Dual specificity protein phosphatase 6 (Homo sapiens) (Q16828 whole entry, looked up): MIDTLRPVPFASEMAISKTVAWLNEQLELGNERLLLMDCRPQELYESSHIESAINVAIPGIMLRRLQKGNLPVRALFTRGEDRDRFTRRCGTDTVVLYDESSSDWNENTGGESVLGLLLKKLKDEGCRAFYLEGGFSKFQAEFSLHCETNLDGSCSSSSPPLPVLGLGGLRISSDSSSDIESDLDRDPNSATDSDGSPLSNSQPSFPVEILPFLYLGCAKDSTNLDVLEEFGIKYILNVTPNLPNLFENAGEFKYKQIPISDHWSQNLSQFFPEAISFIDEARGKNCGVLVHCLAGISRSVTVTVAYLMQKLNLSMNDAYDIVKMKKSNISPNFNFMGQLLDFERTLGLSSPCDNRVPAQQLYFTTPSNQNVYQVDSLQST
Chain of Voltage-gated potassium channel subunit beta-2 (Rattus norvegicus) (P62483 whole entry, looked up): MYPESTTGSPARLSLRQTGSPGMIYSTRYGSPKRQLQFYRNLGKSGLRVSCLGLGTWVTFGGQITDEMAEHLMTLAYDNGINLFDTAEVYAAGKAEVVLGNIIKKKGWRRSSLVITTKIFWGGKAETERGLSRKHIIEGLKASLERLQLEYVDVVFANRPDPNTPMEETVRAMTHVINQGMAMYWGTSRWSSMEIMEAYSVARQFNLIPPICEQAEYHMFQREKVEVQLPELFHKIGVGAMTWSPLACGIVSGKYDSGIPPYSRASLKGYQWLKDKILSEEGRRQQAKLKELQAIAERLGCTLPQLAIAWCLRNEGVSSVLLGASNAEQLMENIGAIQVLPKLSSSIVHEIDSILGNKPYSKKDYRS
Chain of Muscarinic acetylcholine receptor M4 (Homo sapiens) (P08173 whole entry, looked up): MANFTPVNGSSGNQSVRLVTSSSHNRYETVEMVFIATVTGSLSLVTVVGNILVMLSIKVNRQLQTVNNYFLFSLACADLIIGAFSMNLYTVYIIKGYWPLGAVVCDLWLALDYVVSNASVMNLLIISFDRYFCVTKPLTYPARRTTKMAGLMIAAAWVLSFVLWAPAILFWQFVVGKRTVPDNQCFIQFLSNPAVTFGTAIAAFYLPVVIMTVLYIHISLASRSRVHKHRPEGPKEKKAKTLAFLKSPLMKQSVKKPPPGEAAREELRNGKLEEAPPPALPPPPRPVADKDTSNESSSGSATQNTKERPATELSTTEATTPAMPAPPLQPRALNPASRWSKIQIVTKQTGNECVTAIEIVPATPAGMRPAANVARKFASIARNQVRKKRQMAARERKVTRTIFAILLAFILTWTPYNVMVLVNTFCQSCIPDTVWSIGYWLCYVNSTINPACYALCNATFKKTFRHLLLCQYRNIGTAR

Consider `COC(=O)c1ccc(N2C(=O)CC(N3CCN(C(=O)c4ccco4)CC3)C2=O)cc1` (stereo not given), for which, in test [1], the inhibition of aggregation was 0.2% (inactive). Also, the nuclei count in test [1] is 103%; in test [2], 104%. Also, the inhibition was -195% (inactive) in [2]; 8.31% (inactive) in test [4]; 1.38% (inactive) in test [9]; 6.43% (inactive) in [10]; 18.5% (inactive) in test [11]. The z-score in test [3] (setting [13]) is 0.106; in [3] (setting [14]), -0.422; in test [3] (setting [15]), -0.968. Further, the figures for the fluorescence slope in test [5] and in [7] were -0.527 (inactive) and 0.00534 (inactive), respectively. For the same compound, the NADPH fluorescence slope in [6] is -5.8e-05 (inactive). Moreover, the compound was classed as inactive in [8].

Regarding `CC(=O)OCC(=O)[C@@]1(O)CC[C@H]2[C@@H]3CCC4=CC(=O)C=C[C@]4(C)[C@H]3[C@@H](O)C[C@@]21C`, the inhibition of aggregation in test [1] is -0.6% (inactive). Further, the nuclei count in test [1] came out at 67.7%; in test [2] it was 130%. Further, the inhibition in test [2] is -93.5% (inactive); in [4], 9.37% (inactive); in test [9], 24.9% (inactive); in test [10], -13.7% (inactive); in test [11], -1.49% (inactive). The z-score was -0.00243 in test [3] (setting [13]), 0.765 in test [3] (setting [14]) and -0.773 in test [3] (setting [15]). In [5], the fluorescence slope was -0.506 (inactive). For the same compound, the NADPH fluorescence slope in test [6] is 4.9e-06 (inactive). The slope in test [12] is 0.00476 (inactive). Besides, the outcome in test [8] was inactive.

With `CC(=O)N[C@@H](CS)C(=O)O`, the inhibition of aggregation in test [1] was 7.3% (inactive). Also, the nuclei count in test [1] was determined as 104%; in test [2] it was 120%. Moreover, the inhibition in test [2] was -49.2% (inactive); in test [4] it was 1.48% (inactive); in [9], 3.13% (inactive) and -2.25% (inactive); in [10], 11.9% (inactive); in [11], 21% (inactive). Further, the z-score in test [3] (setting [13]) is 0.131; in [3] (setting [14]) it was -1.67; in [3] (setting [15]), 0.657. Further, the fluorescence slope in test [5] is -0.543 (inactive). Moreover, in [6], the NADPH fluorescence slope was -3.7e-05 (inactive). For the same compound, the slope in test [12] was 0.0055 (inactive). Besides, the result in test [8] was inactive.

Consider `O=c1[nH]c(=O)n([C@H]2C[C@H](O)[C@@H](CO)O2)cc1F`, for which the inhibition of aggregation in [1] was -11.9% (inactive). For the same compound, the nuclei count in [1] came to 10.3%; in test [2], 116%. Also, the inhibition is -47% (inactive) in test [2]; 3.59% (inactive) in test [4]; -13.9% (inactive) in test [9]; -38.5% (inactive) in [10]; 15.4% (inactive) in test [11]. Also, the z-score in test [3] (setting [13]) is 0.0804; in [3] (setting [14]), 0.765; in test [3] (setting [15]) it was -0.71. The fluorescence slope in [5] is -0.533 (inactive). Also, in test [6], the NADPH fluorescence slope is -5.3e-05 (inactive). Further, the slope in [12] was 0.00542 (inactive). For the same compound, the compound was classed as inactive in test [8].

Take `Cc1cc(C(C)(C)C)cc(C)c1CC1=NCCN1`: the inhibition of aggregation in test [1] is 8.7% (inactive). In addition, the values for the nuclei count in test [1] and in test [2] were 94.6% and 129%, respectively. Moreover, the inhibition is -76.9% (inactive) in [2]; 5.79% (inactive) in test [4]; -10% (inactive) and -5.2% (inactive) in [9]; 2.07% (inactive) in test [10]; 45.9% (inactive) in test [11]. Moreover, the results for the z-score in [3] (setting [13]), in test [3] (setting [14]) and in test [3] (setting [15]) were 0.444, -0.489 and -0.727, respectively. Also, in [5], the fluorescence slope is -0.464 (inactive). Besides, the NADPH fluorescence slope in test [6] was -7.1e-05 (inactive). Besides, the slope in [12] is 0.00474 (inactive). Further, in test [8], the compound was classed as inactive.

On to `COc1cccc2c1C(=O)c1c(O)c3c(c(O)c1C2=O)C[C@@](O)(C(C)=O)C[C@@H]3O[C@H]1C[C@H](N)[C@H](O)[C@H](C)O1`, for which, in test [1], the inhibition of aggregation was 49.1% (inactive). Moreover, the results for the nuclei count in [1] and in test [2] were 0.6% and 84%, respectively. The inhibition in test [2] was 92.8% (active); in test [4], 102% (active); in test [9], 33% (inactive); in test [10], -34.8% (inactive); in [11], 102% (active). Further, the z-score in [3] (setting [13]) worked out at 0.473; in test [3] (setting [14]) it was 10.2; in test [3] (setting [15]) it was 4.38. Besides, in [5], the fluorescence slope is -0.452 (inactive). In addition, the NADPH fluorescence slope in [6] is -3.6e-05 (inactive). Moreover, the slope in test [12] is 0.00285 (inactive). Besides, in test [8], the result was inactive.

As for `Cn1c(=O)c2c(ncn2CC(O)CO)n(C)c1=O` (stereo not given), the inhibition of aggregation in test [1] was 15% (inactive). Besides, the nuclei count in [1] was found to be 90%; in test [2] it was 127%. The inhibition is -81.8% (inactive) in test [2]; 3.59% (inactive) in [4]; 8.88% (inactive) in test [9]; 12.6% (inactive) in [10]; 29.1% (inactive) in test [11]. Further, the figures for the z-score in [3] (setting [13]), in test [3] (setting [14]) and in test [3] (setting [15]) were 0.192, -0.712 and 0.659, respectively. Further, in [5], the fluorescence slope is -0.438 (inactive). The NADPH fluorescence slope in test [6] is 4.1e-05 (inactive). In addition, in [12], the slope was 0.00483 (inactive). Besides, the outcome in [8] was inactive.

`CN(C)CCCC1(c2ccc(F)cc2)OCc2cc(C#N)ccc21` (stereo not given): in test [1], the inhibition of aggregation is -40.9% (inactive). Moreover, the nuclei count in test [1] turned out to be 103%; in [2] it was 141%. Also, the inhibition in test [2] is -57.3% (inactive); in [4], -9.66% (inactive); in test [9], 8.33% (inactive) and 1.25% (inactive); in [10], 1.82% (inactive); in test [11], 18.9% (inactive). Besides, the values for the z-score in test [3] (setting [13]), in [3] (setting [14]) and in test [3] (setting [15]) were -1.47, -1.41 and 2.05, respectively. For the same compound, in test [5], the fluorescence slope was -0.453 (inactive). For the same compound, the NADPH fluorescence slope in [6] was 1.8e-06 (inactive). The slope in [12] was 0.00413 (inactive). Moreover, the outcome in [8] was inactive.

In the case of `O=c1n(CCCN2CCN(c3cccc(Cl)c3)CC2)nc2ccccn12`, in test [1], the inhibition of aggregation is 32% (inactive). In addition, the nuclei count in test [1] was determined as 90%; in [2] it was 124%. In addition, the inhibition in [2] is -117% (inactive); in [4], -5.24% (inactive); in [9], 7.63% (inactive) and 123% (active); in test [10], 10.6% (inactive); in test [11], 31.8% (inactive). Besides, the z-score in test [3] (setting [13]) is -0.214; in [3] (setting [14]), -1.66; in test [3] (setting [15]), 0.38. Moreover, in test [5], the fluorescence slope was -0.359 (inactive). Besides, the NADPH fluorescence slope in test [6] is -2.9e-05 (inactive). Also, the slope in test [12] was 0.00504 (inactive). In addition, in test [8], the result was inactive.

On to `CCCC1O[C@@H]2C[C@H]3[C@@H]4CCC5=CC(=O)C=C[C@]5(C)[C@H]4[C@@H](O)C[C@]3(C)[C@]2(C(=O)CO)O1` (stereo not given in full), for which the inhibition of aggregation in test [1] was -17.2% (inactive). Moreover, the nuclei count in test [1] was 58%; in [2] it was 138%. Further, the inhibition is -133% (inactive) in [2]; 13.3% (inactive) in test [4]; 6.85% (inactive) and -4.63% (inactive) in test [9]; 0.287% (inactive) in [10]; 58.3% (active) in test [11]. The z-score in test [3] (setting [13]) was 0.229; in test [3] (setting [14]), -0.532; in [3] (setting [15]) it was -0.405. Also, in [5], the fluorescence slope is -0.423 (inactive). Moreover, the NADPH fluorescence slope in test [6] was 1.2e-05 (inactive). For the same compound, the slope in test [12] is 0.00479 (inactive). The call in test [8] was inactive.

As for `CC(=O)Nc1c(I)c(NC(C)=O)c(I)c(C(=O)O)c1I`, the inhibition of aggregation in test [1] is 21.1% (inactive). Besides, the nuclei count in test [1] was 102%; in test [2], 126%. The inhibition in test [2] was -43.7% (inactive); in test [4], 11.3% (inactive); in test [9], 0.515% (inactive); in test [10] it was -2.38% (inactive); in test [11], 5.34% (inactive). Further, the z-score in test [3] (setting [13]) was 0.431; in [3] (setting [14]), 0.292; in test [3] (setting [15]), -0.145. Further, the fluorescence slope in test [5] is -0.491 (inactive). Further, the NADPH fluorescence slope in [6] was -2.1e-05 (inactive). The slope in test [12] is 0.00549 (inactive). Moreover, in [8], the compound was classed as inactive.
